The campaign covered roughly 320,000 compounds. About 200 (0.062%) were called active. Inconclusive results (about 6%) are left out. The sample holds actives, similar compounds and a random draw of the others, so the mix is not that of the screen. Calls follow the shape of the dose curve; as a rule, active = well fitted activation curve with a large enough effect; inconclusive = small, poorly fitted or top-dose-only effect; inactive = no such curve, though single readings can be large or run the other way.
Assay: qHTS assay for re-activators of p53 using a Luc reporter; also: % of control where 0% means no effect; nearly all actives have a fitted effect of over 45% in size
Conditions: H1299 p53-A138V BP100-luciferase reporter, luminescence, 24 h; series mostly up to 92.2 µM; activity change, positive = activation: at the top concentration
Excerpt: The p53 tumor suppressor plays a key role in suppression of tumorigenesis and in human carcinogenesis. It is frequently found inactivated in human cancers, mainly by point mutation. These point mutations are found in a wide variety of human cancers and a majority of them affect the DNA binding domain of the protein. The point mutations either alter native p53 conformation or abolish DNA contact. Additionally, cancer cells with p53 mutations are more resistant to chemo-radiation therapies. In order to find activators to reactivate this important protein, a cell-based screen for p53-dependent luciferase-reporter expression was developed. A p53-null H1299 lung cancer cell line was stably co-transfected with a temperature sensitive p53 mutant, p53-A138V, and a p53-responsive BP100-luciferase reporter. This cell model has previously been characterized in a gene chip profiling experiment for p53 activation. By lowering the culture temperature from 37 deg C (mutant p53 conformation) to 32 deg C (w.t. p53 conformation), a 30-60 fold increase in activation of luciferase activity is observed. At assay temperate, 37 deg C, basal reporter expression is very low and after the addition of detection reagent, a luminescent read-out is carried out. NIH Chemical Genomics Center [NCGC] NIH Molecular Libraries Probe Production Centers Network [MLPCN] MLPCN Grant: DA031088-01A1 Assay Provider (PI): Yi Sung, University of Michigan at Ann Arbor
5ul of 1000 cells per well are dispensed in all wells except column 4, into white solid-bottom TC-treated Kalypsys plates. The cells are kept in Opti-MEM and supplemented with 10% FBS and dispensed using a Multidrop (Thermo). Then using the Kalypsys pin-tool, 23nl of compounds are pinned. The compounds are starting concentration at 10mM, with 1:5 dilution, 4 points, and the control compound nocodazole is pinned in column 1 at 25mM, 1:3 dilution, in duplicate, 25mM nocodazole is pinned in column 2. Please note, all concentrations are working concentrations. 5ul of 1pM purified luciferase enzyme is dispensed using the Kalypsys dispenser in column 4. Plates are incubated for 24 hrs at 37 deg C, 5% CO2, and 95% humidity. Then 4ul of the detection reagent Amplite (ABD Bioquest) is added using the Kalypsys dispenser. Plates are incubated for 10 min at ambient room temperature and are then read on the ViewLux (Perkin Elmer) using a clear filter for a luminescent read-out.

Activity change, positive = activation, inactive:
COc1cc(OC)c(C(=O)NNC(=O)c2ccccc2-n2cccc2)cc1OC -0.521%, C=CC[C@@H](CC(=O)NCCO)C(=O)N[C@H](C)COC(=O)[C@@H](CC=C)CC(=O)OC(C)(C)C 2.81%, CC(=O)Nc1ccc(NC(=S)NC(=O)/C=C/c2ccccc2)cc1 1.32%, COc1cc(/C=C2\Oc3ccc(C#Cc4ccc(O)cc4)cc3C2=O)cc(OC)c1 14%, COc1cc(OC)cc(C(=O)NC(C(=O)N2CCC2)C(C)C)c1 (stereo not given) -1.81%, CC[C@]1(C(=O)OC)[C@H]2C(=O)N(Cc3ccccc3)C(=O)[C@H]2[C@H]2CN=C(SCc3ccccc3)N21 33.6%, CN(C(=O)c1cccc(NC(=O)C2CCN(C(=O)OC(C)(C)C)CC2)c1)C1CCC1 -1.82%, COc1ccc2nc3n(c(=O)c2c1)-c1ccc(Cl)cc1C(=O)NC3Cc1ccccc1 (stereo not given) -4.22%, CC1CCN(C(=O)CCNC(=O)c2ccccc2)CC1 19.5%, C=CC[C@@H](Cc1ccc(F)cc1)C(=O)OC[C@H]1CCCN1C(=O)[C@H](CC=C)CC(=O)N(CCO)Cc1ccccc1 2.23%, O=C(Nc1cccnc1Cl)c1cc(-c2ccccc2O)on1 23.1%, C[C@@H]1CN([C@@H](C)CO)C(=O)c2cccc(NS(=O)(=O)c3ccc(F)cc3)c2O[C@H]1CN(C)C(=O)NC1CCCCC1 -3.42%, Cc1nc2cc(-c3ccc(F)cc3)nn2c(N2CCOCC2)c1C 15.1%, Cc1ccc(C)c(S(=O)(=O)N2CCN(c3ncnc4sccc34)CC2)c1 -8.28%, COc1cccc(CNC(C)C(=O)Nc2ccc(S(=O)(=O)N3CCCC3)cc2)c1 (stereo not given) -4.27%, Cc1ccc(S(=O)(=O)N2CCN(C(=O)COC(=O)CNC(=O)c3ccc(C(C)(C)C)cc3)CC2)c(C)c1 9.42%, CC[C@]12c3[nH]c4cc(CCC(=O)N(C)C)ccc4c3CCN1C(=O)[C@@H](CC(=O)NCCCN(C)C)C[C@@H]2C(=O)N1CCN(C(=O)c2ccco2)CC1 -0.34%, CCN(CC(=O)NC(C)C)C(=O)c1cc(S(=O)(=O)N2CCCCC2)ccc1N1CCCCC1 -0.998%, O=C(NC(=S)Nc1ccc(Br)cc1F)C1CCCCC1 14.8%, CC1(C)CC[C@@]2(C(=O)O)C(C1)C1=CCC3[C@@]4(C)CC[C@H](O)C(C)(C)C4CC[C@@]3(C)[C@]1(C)C[C@H]2O (stereo not given in full) -3.51%, COc1ccc2[nH]c3c(c2c1)CCN1C(=O)C(CC(=O)NCCc2ccccn2)C[C@H](C(=O)N2CCOCC2)[C@@]31C (stereo not given in full) 6.48%, COc1cc(S(=O)(=O)N2CCN(C(=O)C3CC3)CC2)ccc1NC(C)=O -5.44%, Cc1cc(C(C)(C)C)n2nc(C)c(-c3ccccc3)c2n1 1.98%, CC(=O)C[C@H](O)CC(=O)[C@@H]1OC(=O)[C@@H](C)C/C=C\Cc2ccccc21 -0.871%, CCCCNC(=O)C(C)N(CCN(C)C)C(=O)CCCCCN1C(=O)NC(c2ccc(Cl)cc2)C(C(=O)OCc2ccccc2)=C1C (stereo not given) -8.52%, CC[C@]1(C(=O)OC)[C@H]2C(=O)N(C)C(=O)[C@H]2[C@H]2CN(C)C(=NCc3ccccc3)N21 -0.397%, CN1C(=O)[C@H]2[C@@H](/C=C/c3ccccc3)N3C(=O)CN(Cc4ccc(-c5ccccc5)cc4)C(=O)[C@@]3(C)[C@H]2C1=O 0.747%, COc1ccc(OC)c(NC(=O)COC(=O)Cc2ccsc2)c1 4.86%, C[C@@H]1CN([C@H](C)CO)C(=O)c2cc(NC(=O)NC3CCCCC3)ccc2O[C@H]1CN(C)S(C)(=O)=O 2.47%, Cc1cc(NC(=O)CSCC(=O)NC(C)c2ccccc2)no1 (stereo not given) -1.81%, CN(C)C(=O)CCc1ccc2c3c([nH]c2c1)[C@]1(C)[C@@H](C(=O)N2CCCCC2)C[C@H](CC(=O)NCCC2=CCCCC2)C(=O)N1CC3 -5.25%, CC[C@]12c3[nH]c4ccc(Cl)cc4c3CCN1C(=O)[C@@H](CC(=O)NCCCOC)C[C@@H]2C(=O)N1CCN(C(=O)c2ccco2)CC1 -3.84%, CC(C)NC(=O)Nc1cccc2c1O[C@@H](CN(C)S(=O)(=O)c1ccc(F)cc1)[C@@H](C)CN([C@H](C)CO)C2=O -2.1%, CCOC(=O)C1=CN(Cc2ccc(Br)cc2)S(=O)(=O)NC1C (stereo not given) 7.34%, CCC(CO)Oc1cc(NCc2ccccc2)c2ncn(C3CCCC3)c2c1 (stereo not given) -0.676%, CC(C)n1cnc2c(NCc3ccccc3)cc(N[C@@H](CO)Cc3ccccc3)cc21 -14.8%, C=CCC[C@@H](Cc1ccc(F)cc1)C(=O)O[C@H](CNC(=O)[C@H](CC=C)CC(=O)N(CCO)Cc1ccccc1)c1ccccc1 2.56%, CCN(C[C@H]1N[C@@](CC)(C(=O)OC)[C@H]2C(=O)N(Cc3ccccc3)C(=O)[C@@H]12)S(=O)(=O)c1ccccc1 -3.58%, Cc1ccc(S(=O)(=O)N2C[C@@H]3CCCC[C@@H]3[C@@H](C)[C@H]2c2cn(Cc3ccccc3)c3ccc(F)cc23)cc1 10%, CC[C@]12c3[nH]c4cc(CCC(=O)N(C)C)ccc4c3CCN1C(=O)[C@@H](CC(=O)NCc1ccco1)C[C@@H]2C(=O)N1CCN(C(=O)c2ccco2)CC1 -0.895%

From PubChem BioAssay AID504706 (National Center for Advancing Translational Sciences (NCATS), 2011)
